Compounds with a hit are over-represented: about 7.5% of the library has one in this group of screens.
ELG1 repair inh – inhibitors of ELG1-dependent DNA repair in HEK293T cells; HEK293T ELG1-luciferase reporter, luminescence, 16 h; DNA damage induced by 5-fluorouridine; Potency, µM (highest dose often 46.1 µM), inactives show top-dose activity change, negative = inhibition, actives largely listed as inhibitors; 2.3% of 330,000 active; also: potency is read from the fitted curve at half-maximal effect; nearly all actives have a fitted effect of over 55% in size
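Cells (2,000 per well) received 5-fluorouridine plus test compound or DMSO and were incubated 16 hr at 37 °C, 5% CO2. Luciferase activity was read by luminescence 30 min after ONE-Glo addition; signal suppression marked inhibition of damage-induced ELG1 function.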
Gal4-VP16 FLuc – Gal4-VP16 reporter inhibition counter-screen | Drosophila S2 Gal4-VP16 UAS-luciferase, luminescence, 20 h | Potency, µM (series often up to 53.6 µM), for the others: at the highest dose activity, negative = inhibition, actives largely listed as inhibitors | 3.5% of 310,000 active | AID 2546;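 also: Gal4-VP16 expression switched on by copper sulfate through the metallothionein promoter; potency is read from the fitted curve at half-maximal effect; nearly all actives have a fitted effect of over 50% in size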
B2AR arrestin – agonists driving beta-arrestin recruitment to human beta2-adrenergic receptor; P07550; beta-arrestin recruitment to beta2AR, cell-based reporter; Potency, µM (top dose mostly 46.1 µM), without a hit: at the top dose activation, hits mostly activators; 0.02% of 330,000 active; AID 492947;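 also: potency is read from the fitted curve at half-maximal effect; 0% = DMSO controls and full agonism = EC100 isoproterenol or metaproterenol; nearly all actives have a fitted effect of over 65% in size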
TSHR antagonist – antagonists of human thyroid stimulating hormone receptor; AID 504810; TSHR-expressing cells, TSH-stimulated cAMP HTRF, 2 h; hits give low values; activity change, negative = inhibition, % at 11.5 µM; 0.2% of 330,000 active; P16473;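 active = activity change below a set negative limit, meaning inhibition stronger than a set level, cut at about -70% in these data; inconclusive = activity change between two set negative limits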
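TSHR-expressing cells were treated with compounds, then stimulated with TSH at EC80 (4nM final) for 2 hours at 37 deg C. Cellular cAMP was measured by HTRF competition between lysate cAMP and cAMP-d2 for a cryptate-labelled anti-cAMP antibody.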
RORg inh – blocks mouse ROR gamma transcriptional activity; P51450; Drosophila S2 Gal4-RORgamma UAS-luciferase reporter, 20 h; Potency, µM (highest dose often 53.6 µM), for the others: at the top dose activity change, negative = inhibition, most hits filed as inhibitors; 5.4% of 310,000 active; also: potency is read from the fitted curve at half-maximal effect; nearly all actives have a fitted effect of over 60% in size
Target sequence (P51450 whole entry, looked up, the tested form may be a part): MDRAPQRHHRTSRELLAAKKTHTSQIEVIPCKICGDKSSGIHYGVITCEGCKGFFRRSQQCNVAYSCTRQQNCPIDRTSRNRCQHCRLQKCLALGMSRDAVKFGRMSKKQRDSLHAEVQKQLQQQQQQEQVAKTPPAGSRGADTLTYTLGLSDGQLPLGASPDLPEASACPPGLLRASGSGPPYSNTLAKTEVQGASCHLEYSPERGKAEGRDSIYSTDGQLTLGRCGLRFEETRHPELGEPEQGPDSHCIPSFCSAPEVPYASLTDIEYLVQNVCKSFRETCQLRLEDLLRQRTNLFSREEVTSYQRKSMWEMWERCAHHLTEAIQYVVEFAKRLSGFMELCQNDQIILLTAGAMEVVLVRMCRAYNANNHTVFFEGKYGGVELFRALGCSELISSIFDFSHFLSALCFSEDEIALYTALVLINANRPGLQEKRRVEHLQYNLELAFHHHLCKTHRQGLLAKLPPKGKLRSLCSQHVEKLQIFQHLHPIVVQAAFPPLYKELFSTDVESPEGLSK
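A Gal4/UAS one-hybrid system in insect cells: metallothionein-promoter Gal4–ROR gamma fusion plus Photinus luciferase reporter. Copper sulfate 700 uM final, 20 hr ambient incubation, luminescent detection after 10 min with reagent.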
An asterisk follows results filed as active. Unless noted, calls follow the shape of the dose curve; as a rule, active = well fitted curve in the direction sought with a large enough effect; inconclusive = small, poorly fitted or top-dose-only effect, or another doubt; inactive = no such curve, though single readings can be large; an effect the other way counts as inactive or inconclusive. Unless noted, % is scaled to controls: 0 for no effect and ±100 for the full control effect.

`Cc1nc(N2CCN(S(=O)(=O)c3cccc4nonc34)CC2)c2c3c(sc2n1)CCCC3` gave ELG1 repair inh 18.4µM*, Gal4-VP16 FLuc 3.6%, B2AR arrestin -0.2%, TSHR antagonist inconclusive and RORg inh -33.6%.
For Cc1c(NC(=O)/C(C#N)=C\c2cccs2)c(=O)n(-c2ccccc2)n1C the results were ELG1 repair inh 5.9%, Gal4-VP16 FLuc -2.6%, B2AR arrestin -0.4%, TSHR antagonist 20.7 and RORg inh -5.9%.
O=C(CC(Nc1ccccc1)C(=O)O)c1ccccc1 (centres undefined) was read as ELG1 repair inh inconclusive, Gal4-VP16 FLuc 7.94µM*, B2AR arrestin -0.9%, TSHR antagonist 26.7 and RORg inh 11.2µM*.
Fc1ccc(-c2cc(C(F)(F)C(F)F)[nH]n2)cc1 was read as ELG1 repair inh 10.8%, Gal4-VP16 FLuc 12.6µM*, B2AR arrestin 0.5%, TSHR antagonist 8.2 and RORg inh 2.4%.
For O=C(N/N=C/c1ccccn1)c1cc(-c2ccc3ccccc3c2)n[nH]1 the results were ELG1 repair inh inconclusive, Gal4-VP16 FLuc 15.8µM*, B2AR arrestin -0.9%, TSHR antagonist -27.0 and RORg inh 15.8µM*.
For Cc1cc(F)cc(C)c1Cn1cnc2c(cnn2C(C)(C)C)c1=O the results were ELG1 repair inh inconclusive, B2AR arrestin -1.6% and TSHR antagonist 3.6.
Screening CC(C)Cc1nnc(NC(=O)CCC(=O)N2CCN(Cc3ccc(F)cc3)CC2)s1 returned ELG1 repair inh inconclusive, Gal4-VP16 FLuc -8.5%, B2AR arrestin -0.4%, TSHR antagonist 11.9 and RORg inh 16.5%.
`COc1ccc(CN2CCNC(=O)C2CC(=O)NCC(C)(C)N2CCOCC2)cc1C` (centres undefined) gave ELG1 repair inh 29.8%, Gal4-VP16 FLuc 1.7%, B2AR arrestin -0.1%, TSHR antagonist 28.4 and RORg inh -20.6%.
Screening Cc1ccc(CSc2nnc(SCC(=O)N/N=C/C=C/c3ccccc3[N+](=O)[O-])s2)cc1 returned ELG1 repair inh inconclusive, Gal4-VP16 FLuc inconclusive, B2AR arrestin -0.3%, TSHR antagonist -2.5 and RORg inh 11.2µM*.
CC(C)OC(=O)c1c2c(n3ccccc13)C(=O)c1ccccc1C2=O was read as ELG1 repair inh 18.4µM*, Gal4-VP16 FLuc -12.1%, B2AR arrestin -0.4%, TSHR antagonist 0.7 and RORg inh -24.5%.
For C/C(=N/Nc1nc(-c2ccccc2)cc(-c2ccc(F)cc2)n1)c1cccc(N)c1 the results were ELG1 repair inh 7.31µM*, Gal4-VP16 FLuc 14.1µM*, B2AR arrestin 0.1%, TSHR antagonist 35.2 and RORg inh 11.2µM*.
CC1CN(CC(O)COC(c2ccc(Cl)cc2)c2ccc(Cl)cc2)CC(C)O1 (centres undefined) was read as ELG1 repair inh 18.4µM*, Gal4-VP16 FLuc 1.1%, B2AR arrestin -0.7%, TSHR antagonist 38.8 and RORg inh 17.8%.
For COc1ccc(-n2c(=S)[nH]c3cc(C(=O)NCCCN4CCOCC4)ccc3c2=O)cc1 the results were ELG1 repair inh 16.9%, Gal4-VP16 FLuc -4.6%, B2AR arrestin -0.5%, TSHR antagonist 0.0 and RORg inh -42.3%.
`Cc1cc(C)c2sc(NC(=O)c3ccc([N+](=O)[O-])o3)nc2c1` gave ELG1 repair inh inconclusive, Gal4-VP16 FLuc 10µM*, B2AR arrestin -0.6%, TSHR antagonist -48.9 and RORg inh 5.01µM*.
NCCCC[C@H]1CNC(=O)C(=O)N1CC1CCCCC1 was read as ELG1 repair inh 24.3%, Gal4-VP16 FLuc -5.2%, B2AR arrestin 0.3%, TSHR antagonist 18.0 and RORg inh 19.9%.
`NCCC[C@@H](CC(=O)N[C@@H]1CCCC[C@H]1C(=O)N[C@H](CC(=O)N[C@@H](CCC(=O)O)CC(=O)O)Cc1ccccc1)NC(=O)C[C@H](Cc1c[nH]c2ccccc12)NC(=O)[C@@H]1CCCC[C@H]1N` gave Gal4-VP16 FLuc -3.0% and RORg inh -0.1%.

Screening results as filed in PubChem.
